This is part of a sample that, as a whole, favours compounds with a hit. Of some 79,000 tested, about 15% had one in any assay. No stated cut-off is given here; in the data, active means growth inhibition above about 70%; inactive means the rest.
Key:
[1] = NCI Yeast Anticancer Drug Screen. Data for the rad50 strain (AID 155);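 further: 0% = growth of vehicle-only cultures of the same strain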; conditions: S. cerevisiae rad50 strain growth inhibition; at 50.0 µM; stronger effect = higher value
Method in brief: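 Compounds were tested on a yeast strain with an engineered DNA damage repair alteration; the reported value is growth inhibition normalised to vehicle treatment.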

[2] = NCI Yeast Anticancer Drug Screen. Data for the mec2-1 strain (AID 157); conditions: S. cerevisiae mec2-1 strain, at 50.0 µM, stronger effect = higher value
Method in brief: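 Growth inhibition is read against vehicle-treated controls after compound exposure of the mec2-1 yeast strain, which is defective in DNA damage repair or cell cycle control.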

[3] = NCI Yeast Anticancer Drug Screen. Data for the sgs1 mgt1 strain (AID 161);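 further: 0% = growth of cultures given vehicle only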; conditions: S. cerevisiae sgs1 mgt1 strain, at 50.0 µM, stronger effect = higher value
Method in brief: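 Growth of a repair-deficient yeast mutant was monitored after compound treatment and expressed as inhibition relative to vehicle-treated cultures.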

[4] = NCI Yeast Anticancer Drug Screen. Data for the cln2 rad14 strain (AID 165);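 further: 0% = growth equal to vehicle treated cultures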; conditions: S. cerevisiae cln2 rad14 strain, at 50.0 µM, stronger effect = higher value
Method in brief: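 Growth inhibition, relative to vehicle-treated controls, is the read-out. The test organism is a yeast strain with defined genetic alterations, cln2 rad14.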

[5] = NCI Yeast Anticancer Drug Screen. Data for the bub3 strain (AID 167); conditions: S. cerevisiae bub3 mutant strain, at 50.0 µM, stronger effect = higher value
Method in brief: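 Growth of a checkpoint-deficient yeast mutant is measured after compound exposure. Values represent inhibition relative to vehicle.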

[6] = NCI Yeast Anticancer Drug Screen. Data for the mlh1 rad18 strain (AID 175); conditions: S. cerevisiae mlh1 rad18 strain growth inhibition; at 50.0 µM; stronger effect = higher value
Method in brief: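 Cells of a genetically altered yeast strain, deficient in DNA damage repair, were treated with compound. Their growth was then compared with that of vehicle-treated cultures to give inhibition.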

Measured: growth inhibition

C/C(=N/N(C=O)C[n+]1ccccc1)C(CN(CC(C)C)CC(C)C)C(=O)Nc1ccc(C)cc1C (centres undefined)
inactive: [1] -10.4% | [2] 40% | [3] -14.5% | [4] 31.5% | [5] 19.9% | [6] 19.9%

COc1cc(/C=N/n2c(C)cc(C)c(C#N)c2=O)cc(OC)c1OC
inactive: [1] -11.9% | [2] 12.9% | [3] -3.4% | [4] 9.1% | [5] -1.05% | [6] -25.4%

NNc1nc2ccccc2[nH]1
inactive: [1] 16.6% | [2] -0.1% | [3] -34.9% | [4] -14.4% | [5] 8.9% | [6] 8.85%

COc1c(Cl)cc([N+](=O)[O-])cc1Cl
inactive: [1] -3.5% | [2] 0.15% | [3] 3.1% | [4] -34.7% | [5] -18.5% | [6] -12.4%

O=C(CCc1cc(O)cc(O)c1)NCCc1cc(OCc2ccccc2)cc(OCc2ccccc2)c1
inactive: [1] 28.7% | [2] 24.7% | [3] 45% | [4] 33.2% | [5] 27.1% | [6] -42.6%

CCOC(=O)c1cc2ccccc2oc1=O
inactive: [1] -15.2% | [2] 0.3% | [3] -8.75% | [4] 16.4% | [5] 9.25% | [6] 3.9%

O=C1Nc2ccccc2C1(N1CCCCC1)N1CCCCC1
inactive: [1] 35.9% | [2] 21.9% | [3] 18.5% | [4] 7.9% | [5] 33.6% | [6] 26.6%

O=C(O)c1cccc(C(=O)c2ccccc2)c1
inactive: [1] 5.55% | [2] 6.15% | [3] 20.4% | [4] 4.4% | [5] -11.7% | [6] 0.7%

CCOC(=O)C(CCCOC1CCCCO1)(C(=O)CC)c1ccccc1 (centres undefined) (tested in a mixture with another compound)
inactive: [1] 25.4% | [2] -7.05% | [3] -6.25% | [4] 2.3% | [5] 1.9% | [6] -3.05%

COc1cc(C=Nc2ccc(C(C)C)cc2)cc(OC)c1OC
inactive: [1] 9.25% | [2] 13.3% | [3] 19.1% | [4] 8.35% | [5] -4.65% | [6] 12.7%

O=C(O)c1cccc2c1C(=O)c1c(O)cccc1C2=O
inactive: [1] 35.9% | [2] 19.9% | [3] 42.4% | [4] 25.9% | [5] 13.2% | [6] 30.2%

OC1(c2cccc(Cl)c2)C2=NCCCN2c2ccccc21 (centres undefined)
inactive: [1] 5.05% | [2] 8.45% | [3] 6.7% | [4] 21.6% | [5] -28.4% | [6] 5.75%

CC1CNC(C)(C)O1 (centres undefined)
inactive: [1] 36.5% | [2] 10.9% | [3] 18.9% | [4] 23.6% | [5] 11.6% | [6] 29.4%

Nc1nc(-c2ccccc2)nc2[nH]ncc12
inactive: [1] -5.45% | [2] -3.5% | [3] -11.2% | [4] -10.2% | [5] 1.6% | [6] 5.75%

O=C1C2(CCCC13N=NCC3c1ccccc1)N=NCC2c1ccccc1 (centres undefined)
inactive: [1] 28.9% | [2] -19.1% | [3] -0.95% | [4] -4.9% | [5] 0.85% | [6] 38.5%

CCCCCCOC(=O)CCCCCC1CCCCC1
inactive: [1] 3.15% | [2] -6.5% | [3] 2.3% | [4] -77.4% | [5] -6.05% | [6] -6.55%

CCCC(=O)C1=C(O)C(CC2=C(O)C(C)(C)C(=O)C(C(=O)CCC)=C2O)=C(O)C(C)(C)C1=O
inactive: [1] 26.3% | [2] -12.4% | [3] -2.5% | [4] 1% | [5] -0.15% | [6] 1.3%

CC(=O)N(C)c1ccc(N)cc1
inactive: [1] 33.5% | [2] 25.2% | [3] 24.9% | [4] -2.35% | [5] 31.8% | [6] 36.5%

NC(=O)C1=Cc2cccn2-c2ccccc2S1
inactive: [1] 3.45% | [2] -2.1% | [3] -2.75% | [4] -16.6% | [5] 2.1% | [6] 0.8%

Cc1ccc(S(=O)(=O)OC2C(C)OCOC3COCOC32)cc1 (centres undefined)
inactive: [1] -6.3% | [2] -6.45% | [3] 5.4% | [4] -13.7% | [5] 2.65% | [6] -9.85%

CCC(CO)c1ccccc1 (centres undefined)
inactive: [1] -3.6% | [2] -17.7% | [3] -3.1% | [4] -25.4% | [5] -3.1% | [6] -12.1%

C/C(CCC1CCCCC1)=N/Nc1ccc([N+](=O)[O-])cc1[N+](=O)[O-]
inactive: [1] 24% | [2] 8.9% | [3] 22.8% | [4] 16.5% | [5] 6.95% | [6] 5.55%

O=[N+]([O-])c1ccc(N/N=C/c2ccccc2Cl)cc1
inactive: [1] 8% | [2] 12.4% | [3] 26.4% | [4] -1.3% | [5] 36.4% | [6] 31.4%

C=CC(C)C(C)C (centres undefined)
inactive: [1] 3.15% | [2] 0.4% | [3] -7.55% | [4] 4.3% | [5] 8.65% | [6] -4.8%

Cn1c(=O)c2c(nc(OCC[N+](C)(C)C)n2C)n(C)c1=O
inactive: [1] 5% | [2] 11.8% | [3] -0.25% | [4] 33.4% | [5] 1.85% | [6] 2.45%

Nc1nnc2nc(CC(=O)c3cccc([N+](=O)[O-])c3)c(CC(=O)c3cccc([N+](=O)[O-])c3)nn12
inactive: [1] 4.5% | [2] 4.2% | [3] 9.35% | [4] 18.2% | [5] 18.6% | [6] 14.8%

CC1(C)C(c2ccccc2)=NN(O)c2ccccc21
inactive: [1] -22.3% | [2] -15.8% | [3] 0.25% | [4] 15.4% | [5] -4.5% | [6] -9.4%

Cc1ccccc1C1OC(=O)c2ccccc21 (centres undefined)
inactive: [1] 17.7% | [2] -8.85% | [3] 4.45% | [4] 4.2% | [5] 15.2% | [6] 27.6%

COC(=O)CCCC(NC(=O)c1ccc([N+](=O)[O-])cc1)C(=O)OC (centres undefined)
inactive: [1] 19.1% | [2] -9.45% | [3] 13.9% | [4] 5.45% | [5] 13.7% | [6] 14.9%

COc1c2c(cc3occ(-c4ccc(CC=C(C)C)cc4)c(=O)c13)OC(C)(C)C=C2
inactive: [1] -3.8% | [2] -11.6% | [3] -3% | [4] -24.8% | [5] -12.4% | [6] -35.5%

COc1cc(C)c2c([N+](=O)[O-])cc([N+](=O)[O-])c(OC)c2n1
inactive: [1] 12% | [2] 17.9% | [3] 4% | [4] 3.85% | [5] -10.2% | [6] 7.05%

CC(=N/Nc1ccc([N+](=O)[O-])cc1[N+](=O)[O-])/C(C)=C/C1C=CCCC1(C)C (centres undefined)
inactive: [1] 21.2% | [2] -2.75% | [3] 8.5% | [4] 3% | [5] 16.1% | [6] 6.65%

OCC1OC(Oc2ccccc2)C(O)C(O)C1O (centres undefined)
inactive: [1] 8.15% | [2] 30.6% | [3] 21.8% | [4] -1% | [5] 33% | [6] 24.1%

CC(Sc1nc2ccccc2c(=O)[nH]1)c1ccccc1 (centres undefined)
inactive: [1] 3.1% | [2] -1.85% | [3] 3.3% | [4] -21.8% | [5] 7.3% | [6] -6.7%

COc1ccc(NC(=O)CSc2nnc(Cc3ccccc3)o2)cc1
inactive: [1] -49.5% | [2] -37.4% | [3] -43.6% | [4] -21.1% | [5] -54% | [6] -57.6%

CCC(C=NCCBr)(CCC(=O)OC)CCC(=O)OC
inactive: [1] -7.9% | [2] 16.2% | [3] -13.9% | [4] -8.4% | [5] 12.4% | [6] 10.2%

O=C(O)/C(=C\c1ccccc1[N+](=O)[O-])c1ccccc1
inactive: [1] 35.3% | [2] -3.05% | [3] 7.45% | [4] -30.9% | [5] -1.45% | [6] 47.4%

O=S(=O)(SC1=NCCN1)c1ccc2ccccc2c1
inactive: [1] -2.75% | [2] -5.15% | [3] -15.1% | [4] 6.65% | [5] -3% | [6] -41.5%

COc1ccc(C#CCC(OC2OC(CO)C(O)C(O)C2O)C(O)c2ccc(OC)c(OC)c2)cc1OC (centres undefined)
inactive: [1] -0.15% | [2] -7.55% | [3] -6.95% | [4] 12% | [5] -17.2% | [6] -15.9%

From PubChem BioAssay (NCI)
